# Measurements published in PubChem BioAssay (NCATS).
# Starred links: 1 amine or outer side, 2 acyl side, 3 side chain; linkers in the order of their positions; H or OH if unused. Positions of bridges follow the written chain, without caps; N, C: chain ends. Non-standard residues stand in square brackets, D forms with d. Residues, ends and D or L forms follow the SMILES beside them. *: point of attachment. X2 = NC1=C[C@@H](O)C[C@H]([C@H](N[*:1])C(=O)[*:2])N1; ΔAla(3-NHCONH2) = NC(=O)NC=C(N)C(=O)O; β3hOrn = NCCC[C@H](N)CC(=O)*; Dap = NC[C@H](N)C(=O)O
# Experiment: qHTS profiling of the MIPE4 collection as inhibitors of Plasmodium falciparum (DD2) proliferation (Rep 2) (AID 743346)
# Settings: P. falciparum Dd2 in erythrocytes, SYBR Green DNA, 72 h; at 28.5 µM
# Method in brief: (§1)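 Erythrocytes infected with P. falciparum (0.3% parasitemia, 2.5% hematocrit) incubated with compounds 72 h at 37 C, 5% CO2. Lysis with saponin/Triton buffer containing SYBR Green I, overnight at room temperature in the dark; DNA fluorescence (485/535 nm) normalised to 0.29 uM artemisinin and DMSO.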
row,Compound,"parasite growth, % of control (lower = inhibition) [%]"
1,C[C@]1(COc2ccc(N3CCC(Oc4ccc(OC(F)(F)F)cc4)CC3)cc2)Cn2cc([N+](=O)[O-])nc2O1,90.2
2,NCCC[C@H](N)CC(=O)N[C@H]1CNC(=O)[C@H]([C@H]2C[C@H](O)C=C(N)N2)NC(=O)C(=CNC(N)=O)NC(=O)[C@H](CO)NC(=O)[C@H](CO)NC1=O (β3hOrn-[Dap]SS[ΔAla(3-NHCONH2)][X2]; lactam 1-C),133
3,CN([C@@H](Cc1ccc(O[S+](=O)([O-])c2cccc3cnccc23)cc1)C(=O)N1CCN(C(=O)OCc2ccccc2)CC1)[S+](=O)([O-])c1cccc2cnccc12,26.8
4,COC1=C2C[C@H](C)C[C@H](OC)[C@@H](O)[C@@H](C)C=C(C)[C@H](OC(N)=O)[C@@H](OC)C=CC=C(C)C(=O)NC(=CC1=O)C2=O,6.42
5,C[C@H]1C[C@H]2C3CCC4=CC(=O)C=C[C@@]4(C)[C@@]3(Cl)[C@@H](O)CC2(C)[C@@]1(OC(=O)c1ccco1)C(=O)CCl (stereo partly drawn),16.7
6,CCCC[C@@H]1C[C@@H](C(=O)NC([C@H](C)Cl)[C@H]2O[C@H](S)[C@H](O)[C@@H](O)[C@@H]2O)N(C)C1 (stereo partly drawn),28
7,CN(C)CCC=C1c2ccccc2COc2ccccc21,55.1
8,COc1ccc(S(=O)(=O)N(CCO)c2ccccc2CN(C)CC=Cc2ccc(Cl)cc2)cc1,18.1
9,CN[C@@H]1[C@@H](O[C@H]2[C@H](O[C@H]3[C@H](O)[C@@H](O)[C@H](N=C(N)N)[C@@H](O)[C@H]3N=C(N)N)O[C@@H](C)[C@]2(O)C=O)O[C@@H](CO)[C@H](O)[C@H]1O,118
10,CC1(C)O[C@@H]2[C@H]3OC(C)(C)O[C@]3(COS(N)(=O)=O)OC[C@H]2O1,101
11,CC(=O)NCC1CN(c2ccc(N3CCOCC3)c(F)c2)C(=O)O1 (stereo not drawn),75.9
12,O=CN(O)CCCP(=O)(O)O,17.4
13,CCN(CC)CCOc1ccc2c(=O)c3ccc(Cl)cc3n(CCN(CC)CC)c2c1,27.8
14,CN(C(=O)OC(C)(C)C)[C@@H](Cc1ccc(O[S+](=O)([O-])c2cccc3cnccc23)cc1)C(=O)N1CCN(C(=O)OCc2ccccc2)CC1,18.5
15,COc1cc(C)c2c(Oc3cccc(C(F)(F)F)c3)c(OC)cc(NCCCC(C)N)c2n1 (stereo not drawn),16
16,CC(C)=CCCC(C)=CCNCCNC1C2CC3CC(C2)CC1C3 (stereo not drawn),13.8
17,CC(C)(C)OC(=O)N[C@@H](Cc1ccc(O[S+](=O)([O-])c2cccc3cnccc23)cc1)C(=O)Nc1ccc(-c2ccccc2)cc1,13.9
18,C[C@H]1CCN(C(=O)CC#N)C[C@H]1N(C)c1ncnc2[nH]ccc12,51.2
19,CO[C@H]1C=CO[C@@]2(C)Oc3c(C)c(O)c4c(O)c(c(C=NN5CCN(C)CC5)c(O)c4c3C2=O)NC(=O)C(C)=CC=CC(C)[C@H](O)[C@@H](C)[C@@H](O)[C@@H](C)[C@@H](OC(C)=O)[C@H]1C (stereo partly drawn),8.95

# Experiment: qHTS profiling of the MIPE4 collection as inhibitors of Plasmodium falciparum (HB3) proliferation (AID 743347);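 also: plate controls were DMSO vehicle wells for no effect and artemisinin wells for full effect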
# Settings: P. falciparum HB3 in erythrocytes, SYBR Green DNA, 72 h; at 28.5 µM
# Method in brief: as §1
row,Compound,"growth, % of control [%]"
1,C[C@]1(COc2ccc(N3CCC(Oc4ccc(OC(F)(F)F)cc4)CC3)cc2)Cn2cc([N+](=O)[O-])nc2O1,88.7
2,NCCC[C@H](N)CC(=O)N[C@H]1CNC(=O)[C@H]([C@H]2C[C@H](O)C=C(N)N2)NC(=O)C(=CNC(N)=O)NC(=O)[C@H](CO)NC(=O)[C@H](CO)NC1=O (β3hOrn-[Dap]SS[ΔAla(3-NHCONH2)][X2]; lactam 1-C),100
3,CN([C@@H](Cc1ccc(O[S+](=O)([O-])c2cccc3cnccc23)cc1)C(=O)N1CCN(C(=O)OCc2ccccc2)CC1)[S+](=O)([O-])c1cccc2cnccc12,8.42
4,COC1=C2C[C@H](C)C[C@H](OC)[C@@H](O)[C@@H](C)C=C(C)[C@H](OC(N)=O)[C@@H](OC)C=CC=C(C)C(=O)NC(=CC1=O)C2=O,2.93
5,C[C@H]1C[C@H]2C3CCC4=CC(=O)C=C[C@@]4(C)[C@@]3(Cl)[C@@H](O)CC2(C)[C@@]1(OC(=O)c1ccco1)C(=O)CCl (stereo partly drawn),5.44
6,CCCC[C@@H]1C[C@@H](C(=O)NC([C@H](C)Cl)[C@H]2O[C@H](S)[C@H](O)[C@@H](O)[C@@H]2O)N(C)C1 (stereo partly drawn),52.4
7,CN(C)CCC=C1c2ccccc2COc2ccccc21,96.7
8,COc1ccc(S(=O)(=O)N(CCO)c2ccccc2CN(C)CC=Cc2ccc(Cl)cc2)cc1,9.71
9,CN[C@@H]1[C@@H](O[C@H]2[C@H](O[C@H]3[C@H](O)[C@@H](O)[C@H](N=C(N)N)[C@@H](O)[C@H]3N=C(N)N)O[C@@H](C)[C@]2(O)C=O)O[C@@H](CO)[C@H](O)[C@H]1O,86.4
10,CC1(C)O[C@@H]2[C@H]3OC(C)(C)O[C@]3(COS(N)(=O)=O)OC[C@H]2O1,59.9
11,CC(=O)NCC1CN(c2ccc(N3CCOCC3)c(F)c2)C(=O)O1 (stereo not drawn),99
12,O=CN(O)CCCP(=O)(O)O,9.42
13,CCN(CC)CCOc1ccc2c(=O)c3ccc(Cl)cc3n(CCN(CC)CC)c2c1,5.14
14,CN(C(=O)OC(C)(C)C)[C@@H](Cc1ccc(O[S+](=O)([O-])c2cccc3cnccc23)cc1)C(=O)N1CCN(C(=O)OCc2ccccc2)CC1,8.16
15,COc1cc(C)c2c(Oc3cccc(C(F)(F)F)c3)c(OC)cc(NCCCC(C)N)c2n1 (stereo not drawn),2.71
16,CC(C)=CCCC(C)=CCNCCNC1C2CC3CC(C2)CC1C3 (stereo not drawn),2.71
17,CC(C)(C)OC(=O)N[C@@H](Cc1ccc(O[S+](=O)([O-])c2cccc3cnccc23)cc1)C(=O)Nc1ccc(-c2ccccc2)cc1,4.11
18,C[C@H]1CCN(C(=O)CC#N)C[C@H]1N(C)c1ncnc2[nH]ccc12,114
19,CO[C@H]1C=CO[C@@]2(C)Oc3c(C)c(O)c4c(O)c(c(C=NN5CCN(C)CC5)c(O)c4c3C2=O)NC(=O)C(C)=CC=CC(C)[C@H](O)[C@@H](C)[C@@H](O)[C@@H](C)[C@@H](OC(C)=O)[C@H]1C (stereo partly drawn),6.73
